Measurements reported in PubChem BioAssay AID1159580 (chemical genetic matrix, 2015).
The whole screen tested about 5,500 compounds, of which about 2,000 (36%) were called active. About 18% were inconclusive and are not listed. Rule as the data show it: active = normalized growth mostly below about 0.91 (no sharp cut-off); inconclusive = no clear call, values can overlap the other calls; inactive = mostly above about 0.92. The list shows a part of the results.

Assay: chemical genetic growth profiling, strain panel (AID 1159580);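 also: tested at 20 µM; growth read once vehicle control cultures reached saturation at 30 °C; 1 = growth at the plate median or of vehicle wells; lower values mean less growth of the strain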
Conditions: growth OD

Measured: normalized growth

CC(=O)O[C@@H]1CC2C(C)(C)[C@H](O)CC[C@]2(C)C2CC[C@@]3(C)[C@H](c4ccoc4)OC(=O)C4OC43[C@@]21C (some centres not stated)
inactive: S. cerevisiae deletion strains, locus YJR066W, strain TOR1, active compounds read low 1 | S. cerevisiae deletion strains, locus YJR075W, strain HOC1, active compounds read low 1 | S. cerevisiae deletion strains, locus YKL009W, strain mrt4, active compounds read low 0.963 | S. cerevisiae deletion strains, locus YKL068W, active compounds read low 0.991 | S. cerevisiae deletion strains, locus YKL085W, strain MDH1 (second series), active compounds read low 0.99 | S. cerevisiae deletion strains, locus YKL085W, strain MDH1, active compounds read low 0.99 | S. cerevisiae deletion strains, locus YKL160W, strain elf1, active compounds read low 0.989 | S. cerevisiae deletion strains, locus YKR001C, strain vps1, active compounds read low 0.969 | S. cerevisiae deletion strains, locus YKR026C, strain gcn3, active compounds read low 0.992 | S. cerevisiae deletion strains, locus YKR091W, strain srl3, active compounds read low 1.01 | S. cerevisiae deletion strains, locus YLL001W, strain dnm1, active compounds read low 1.03 | S. cerevisiae deletion strains, locus YLL026W, active compounds read low 1.01 | S. cerevisiae deletion strains, locus YLL041C, strain sdh2, active compounds read low 1.01 | S. cerevisiae deletion strains, locus YLR027C, strain aat2, active compounds read low 1.01 | S. cerevisiae deletion strains, locus YLR039C, strain RIC1, active compounds read low 1.01 | S. cerevisiae deletion strains, locus YLR058C, strain SHM2, active compounds read low 1 | S. cerevisiae deletion strains, locus YLR102C, strain apc9, active compounds read low 0.989 | S. cerevisiae deletion strains, locus YLR113W, strain HOG1, active compounds read low 1.08 | S. cerevisiae deletion strains, locus YLR221C, strain rsa3, active compounds read low 1.02 | S. cerevisiae deletion strains, locus YLR258W, strain gsy2, active compounds read low 1.02 | S. cerevisiae deletion strains, locus YLR262C, strain YPT6 (second series), active compounds read low 1 | S. cerevisiae deletion strains, locus YLR262C, strain YPT6, active compounds read low 1.05 | S. cerevisiae deletion strains, locus YLR268W, strain sec22, active compounds read low 0.984 | S. cerevisiae deletion strains, locus YLR320W, strain mms22, active compounds read low 1.03 | S. cerevisiae deletion strains, locus YLR342W, strain FKS1 (second series), active compounds read low 1.06 | S. cerevisiae deletion strains, locus YLR342W, strain FKS1, active compounds read low 1.01 | S. cerevisiae deletion strains, locus YLR357W, strain rsc2, active compounds read low 1.03 | S. cerevisiae deletion strains, locus YLR370C, strain arc18, active compounds read low 1.01 | S. cerevisiae deletion strains, locus YLR371W, strain rom2, active compounds read low 0.975 | S. cerevisiae deletion strains, locus YLR384C, strain iki3, active compounds read low 1.02 | S. cerevisiae deletion strains, locus YLR418C, strain cdc73, active compounds read low 0.984 | S. cerevisiae deletion strains, locus YML016C, strain PPZ1, active compounds read low 0.982 | S. cerevisiae deletion strains, locus YML032C, strain rad52, active compounds read low 0.975 | S. cerevisiae deletion strains, locus YML120C, strain ndi1, active compounds read low 1.03 | S. cerevisiae deletion strains, locus YML124C, strain tub3, active compounds read low 0.988 | S. cerevisiae deletion strains, locus YMR058W, strain fet3, active compounds read low 1.03 | S. cerevisiae deletion strains, locus YMR078C, strain ctf18, active compounds read low 0.972 | S. cerevisiae deletion strains, locus YMR125W, strain sto1, active compounds read low 1 | S. cerevisiae deletion strains, locus YMR129W, active compounds read low 1 | S. cerevisiae deletion strains, locus YMR205C, strain PFK2, active compounds read low 1.04 | S. cerevisiae deletion strains, locus YMR223W, strain ubp8, active compounds read low 0.995 | S. cerevisiae deletion strains, locus YMR231W, strain pep5, active compounds read low 1.01 | S. cerevisiae deletion strains, locus YMR307W, strain GAS1, active compounds read low 0.977 | S. cerevisiae deletion strains, locus YNL067W, strain RPL9B, active compounds read low 1.02 | S. cerevisiae deletion strains, locus YNL071W, strain lat1, active compounds read low 0.994 | S. cerevisiae deletion strains, locus YNL128W, strain TEP1, active compounds read low 0.975 | S. cerevisiae deletion strains, locus YNL153C, strain GIM3, active compounds read low 1.01 | S. cerevisiae deletion strains, locus YNL183C, strain NPR1, active compounds read low 1.01 | S. cerevisiae deletion strains, locus YNL209W, strain ssb2, active compounds read low 1.01 | S. cerevisiae deletion strains, locus YNL233W, strain BNI4, active compounds read low 1.04 | S. cerevisiae deletion strains, locus YNL248C, strain rpa49, active compounds read low 0.979 | S. cerevisiae deletion strains, locus YNL250W, strain rad50, active compounds read low 1 | S. cerevisiae deletion strains, locus YNL271C, strain bni1, active compounds read low 0.991 | S. cerevisiae deletion strains, locus YNL298W, strain CLA4, active compounds read low 0.992 | S. cerevisiae deletion strains, locus YNL307C, strain MCK1, active compounds read low 0.995 | S. cerevisiae deletion strains, locus YNL322C, strain KRE1 (second series), active compounds read low 1.01 | S. cerevisiae deletion strains, locus YNL322C, strain KRE1, active compounds read low 1.01 | S. cerevisiae deletion strains, locus YNR049C, strain mso1, active compounds read low 1.01 | S. cerevisiae deletion strains, locus YNR052C, strain pop2, active compounds read low 0.997 | S. cerevisiae deletion strains, locus YOL012C, strain htz1 1.17 | S. cerevisiae deletion strains, locus YOL147C, strain pex11, active compounds read low 0.992 | S. cerevisiae deletion strains, locus YOR001W, strain rrp6, active compounds read low 0.994 | S. cerevisiae deletion strains, locus YOR061W, strain CKA2, active compounds read low 0.94 | S. cerevisiae deletion strains, locus YOR069W, strain VPS5, active compounds read low 1 | S. cerevisiae deletion strains, locus YOR070C, strain gyp1, active compounds read low 1.01 | S. cerevisiae deletion strains, locus YOR080W, strain dia2, active compounds read low 1.01 | S. cerevisiae deletion strains, locus YOR083W, strain WHI5, active compounds read low 0.979 | S. cerevisiae deletion strains, locus YOR106W, strain vam3, active compounds read low 1 | S. cerevisiae deletion strains, locus YOR136W, strain idh2, active compounds read low 0.998 | S. cerevisiae deletion strains, locus YOR144C, strain elg1, active compounds read low 0.984 | S. cerevisiae deletion strains, locus YOR184W, strain ser1, active compounds read low 0.975 | S. cerevisiae deletion strains, locus YOR231W, strain MKK1, active compounds read low 1.09 | S. cerevisiae deletion strains, locus YOR265W, strain rbl2, active compounds read low 1.01 | S. cerevisiae deletion strains, locus YOR270C, strain vph1, active compounds read low 0.912 | S. cerevisiae deletion strains, locus YOR290C, strain snf2, active compounds read low 0.985 | S. cerevisiae deletion strains, locus YOR316C, strain cot1, active compounds read low 0.977 | S. cerevisiae deletion strains, locus YPL051W, strain arl3, active compounds read low 1 | S. cerevisiae deletion strains, locus YPL078C, strain atp4, active compounds read low 0.973 | S. cerevisiae deletion strains, locus YPL106C, strain sse1, active compounds read low 1.03 | S. cerevisiae deletion strains, locus YPL240C, strain hsp82, active compounds read low 1 | S. cerevisiae deletion strains, locus YPL256C, strain CLN2, active compounds read low 1.08 | S. cerevisiae deletion strains, locus YPR119W, strain clb2, active compounds read low 0.992 | S. cerevisiae deletion strains, locus YPR141C, strain kar3, active compounds read low 0.962 | S. cerevisiae deletion strains, locus YPR163C, strain tif3, active compounds read low 0.984 | S. cerevisiae deletion strains, locus YPR167C, strain met16, active compounds read low 0.998 | S. cerevisiae deletion strains, strain wtn01, active compounds read low 0.959 | S. cerevisiae strains, strain wild type, active compounds read low 1
